Consider 14 sequences from the supplement of paper PMC6555819.

Common to all, as to assay: PBM binding z-score (relative to random genomic background probes); higher = stronger binding; sequences stand for … in GC…GCGATTGACAGCGTAGAATGAAGG
For experiment [1], the system named is RARb homodimer (NR concentration 270 nM). The method, boiled down: (§1)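 Binding buffer was PBS pH 7.4 with 2% milk, 0.02% Triton X-100, 1 mM DTT, 0.2 mg/mL BSA and 0.4 mg/ml salmon testes DNA. In it, ligand-free nuclear receptor dimers were incubated 1 h on custom Agilent 4×180K protein-binding microarrays carrying double-stranded probes. Antibodies against each partner (one per run) detected binding, and z-scores were calculated against random background probes after regression normalization of scanned fluorescence.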

For experiment [2], the system named is RARg:RXRa (NR concentration 270 nM, RXRa partner concentration 90 nM). The essentials:
as §1

Experiment [3] concerns RARg homodimer (NR concentration 270 nM). The method, boiled down: as §1
Experiment [4] concerns RXRa DBDmut IVT, anti-RXR (DBD mutation: RXRa K156A/R161A, NR concentration 90 nM). The method, boiled down:
as §1

Experiment [5] concerns RXRa homodimer (NR concentration 180 nM). The essentials:
as §1

The subject of experiment [6] is THRa:RXRa (NR concentration 90 nM, RXRa partner concentration 90 nM). The essentials:
as §1

In experiment [7] the test system is THRa homodimer (NR concentration 90 nM). The method, boiled down:
as §1

Experiment [8] deals with VDR homodimer (NR concentration 270 nM). The essentials:
as §1

Take CGAACGAGGGCACGAGTTGATAGCAAATGCCGAT: the PBM binding z-score in experiment [1] was determined as 1.05; in experiment [2], 1.8; in experiment [3], 1.98; in experiment [4] it was 2.18; in experiment [5], 1.49; in experiment [6] it was 1.84. The figures for the PBM binding z-score in experiment [7] and in experiment [8] were 0.134 and 1.58, respectively.
With CCGATTGGGGCAAAGGTTACCATACTCAGTACGA, the PBM binding z-score in experiment [1] turned out to be 2.03; in experiment [2] it was 3.52; in experiment [3] it was 1.64; in experiment [4], 0.678; in experiment [5] it was 3.76; in experiment [6], 1.84. Also, the PBM binding z-score in experiment [7] was -0.136; in experiment [8], 0.0147.
Consider ATCTCTAGGTAAGACTGAGTTCAGTGAAGAACGC, for which the PBM binding z-score worked out at 1.05 in experiment [1]; 0.569 in experiment [2]; 0.377 in experiment [3]; 1.38 in experiment [4]; 0.265 in experiment [5]; 1.25 in experiment [6]. Moreover, the results for the PBM binding z-score in experiment [7] and in experiment [8] were 0.797 and 3.47, respectively.
Take GCTAGTTGGTCCGTAAAAGGTCACACACCGGTCG: the PBM binding z-score in experiment [1] came to 5; in experiment [2], 5.04; in experiment [3], 4.7; in experiment [4] it was 0.491; in experiment [5], 5.6; in experiment [6], 3.5. For the same sequence, the PBM binding z-score in experiment [7] came out at 1.82; in experiment [8], 1.94.
GTACCAAAGTGAATAGGTCGTTGATGAGTAGGCG: the PBM binding z-score is 0.226 in experiment [1]; 0.205 in experiment [2]; 0.383 in experiment [3]; -0.282 in experiment [4]; 0.584 in experiment [5]; -0.048 in experiment [6]. Further, the PBM binding z-score in experiment [7] was -0.733; in experiment [8], -0.0624.
Regarding CGTCAAAGTTCAACTAAGGTAACGTAGAGCACGC, the PBM binding z-score stood at 4.06 in experiment [1]; 6.15 in experiment [2]; 6.74 in experiment [3]; 4.65 in experiment [4]; 5.34 in experiment [5]; 5.11 in experiment [6]. Further, the PBM binding z-score was 1.86 in experiment [7] and 3.92 in experiment [8].
Take TCTAGTTGGTCAACGGTCACACACTCGAAATGCG: the PBM binding z-score came to 2.49 in experiment [1]; 1.51 in experiment [2]; 2.16 in experiment [3]; 1.24 in experiment [4]; 1.23 in experiment [5]; 0.548 in experiment [6]. For the same sequence, the PBM binding z-score in experiment [7] stood at 0.185; in experiment [8], 0.188.
Turning to GCTATTAGTTGAAAGGCCAACCGAATGATTCTCG, the PBM binding z-score in experiment [1] was determined as 1.27; in experiment [2], 0.828; in experiment [3], 0.862; in experiment [4], 1.04; in experiment [5], 0.44; in experiment [6], 0.141. Further, the PBM binding z-score in experiment [7] is -0.222; in experiment [8], 0.0426.
With CCAGACAGGTGAGAGGGTAACTCAGCCTCGATTA, the PBM binding z-score is 1.02 in experiment [1]; 0.576 in experiment [2]; 0.626 in experiment [3]; -0.231 in experiment [4]; 0.666 in experiment [5]; 0.388 in experiment [6]. The PBM binding z-score was found to be 0.0769 in experiment [7] and 0.287 in experiment [8].
With GCGACTGGGTCATCAGCAGGTTACCATAACTTAA, the PBM binding z-score in experiment [1] was determined as 2.55; in experiment [2] it was 4.89; in experiment [3], 3.53; in experiment [4], 0.877; in experiment [5], 3.03; in experiment [6] it was 2.88. The figures for the PBM binding z-score in experiment [7] and in experiment [8] were 0.268 and 0.085, respectively.
As for GCTGCTAGTTCAGGTTGGTCAGCTAACGGGTACG, the PBM binding z-score in experiment [1] is 0.833; in experiment [2], 0.083; in experiment [3], 0.586; in experiment [4] it was 1.19; in experiment [5] it was -0.153; in experiment [6], -0.00713. Besides, the values for the PBM binding z-score in experiment [7] and in experiment [8] were -0.222 and 0.636, respectively.
Regarding TTACCAAGGTGAAGGTCGCTGATCCCTCTGTAGA, the PBM binding z-score was 2.03 in experiment [1]; 1.72 in experiment [2]; 1.7 in experiment [3]; -0.269 in experiment [4]; 1.85 in experiment [5]; 2.41 in experiment [6]. The values for the PBM binding z-score in experiment [7] and in experiment [8] were 0.612 and -0.248, respectively.
On to CCAGACACGTGAGAAGGTAACTCAGCCTCGATTA, for which the PBM binding z-score in experiment [1] is -0.118; in experiment [2], 0.0186; in experiment [3] it was 0.206; in experiment [4], 0.268; in experiment [5], 0.0109; in experiment [6], -0.00448. The PBM binding z-score was -0.0296 in experiment [7] and 0.0283 in experiment [8].
On to TCTATTAGTTGATTAGGGCAACCAAAACAGCGGA, for which the PBM binding z-score in experiment [1] was determined as 0.623; in experiment [2], 0.694; in experiment [3], 0.677; in experiment [4], 0.92; in experiment [5] it was 0.57; in experiment [6], 0.825. In addition, the values for the PBM binding z-score in experiment [7] and in experiment [8] were 0.291 and 0.358, respectively.
